Results filed as inconclusive are left out. A number with no mark means an inactive call. The call rests on the fitted dose curve; in most records, active means well fitted curve in the direction sought with a large enough effect in the signal ratio, with a control signal flat; inconclusive means small, poorly fitted or top-dose-only effect, or effect the other way, or a change in a side signal; inactive means no such curve, though single readings can be large or run the other way; the % refers to the signal ratio.
These compounds were tested against Androgen receptor (Homo sapiens) (UniProt P10275) (assay: qHTS assay for small molecule agonists of androgen receptor signaling (AID 588515)). Settings: AR-UAS-bla HEK293, beta-lactamase ratio, agonist 16 h; activation: hits give high values.
Chain of Androgen receptor (Homo sapiens) (P10275 whole entry, looked up): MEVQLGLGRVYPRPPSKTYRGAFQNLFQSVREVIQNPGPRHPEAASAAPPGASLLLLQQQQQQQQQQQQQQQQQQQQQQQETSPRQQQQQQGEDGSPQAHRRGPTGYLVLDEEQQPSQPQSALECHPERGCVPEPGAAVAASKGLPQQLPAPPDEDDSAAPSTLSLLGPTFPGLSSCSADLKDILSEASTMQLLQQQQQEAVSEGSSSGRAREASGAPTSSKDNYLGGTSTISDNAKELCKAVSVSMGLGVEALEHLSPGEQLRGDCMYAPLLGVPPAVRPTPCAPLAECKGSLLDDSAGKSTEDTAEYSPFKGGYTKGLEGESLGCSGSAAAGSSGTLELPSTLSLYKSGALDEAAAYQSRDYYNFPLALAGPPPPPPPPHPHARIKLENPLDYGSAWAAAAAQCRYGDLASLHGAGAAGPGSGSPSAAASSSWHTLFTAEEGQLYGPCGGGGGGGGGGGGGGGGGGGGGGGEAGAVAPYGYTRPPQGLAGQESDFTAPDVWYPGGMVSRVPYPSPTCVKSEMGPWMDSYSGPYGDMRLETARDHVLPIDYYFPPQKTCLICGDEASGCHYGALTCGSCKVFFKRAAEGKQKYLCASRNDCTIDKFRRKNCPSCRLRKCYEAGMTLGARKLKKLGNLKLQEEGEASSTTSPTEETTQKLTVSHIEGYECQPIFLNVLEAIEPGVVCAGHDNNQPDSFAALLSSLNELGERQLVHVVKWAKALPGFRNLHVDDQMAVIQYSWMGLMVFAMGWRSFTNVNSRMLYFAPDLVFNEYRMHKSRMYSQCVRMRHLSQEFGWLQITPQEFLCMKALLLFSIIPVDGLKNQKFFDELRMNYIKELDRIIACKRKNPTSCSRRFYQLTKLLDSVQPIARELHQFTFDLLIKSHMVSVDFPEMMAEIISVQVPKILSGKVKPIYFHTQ
Description: NIH Chemical Genomics Center [NCGC] U.S. Environmental Protection Agency [EPA] National Institutes of Environmental Health Sciences [NIEHS] National Toxicology Program [NTP] NCGC Assay Overview Androgen receptor (AR), located at chromosome Xq11-12, is an important member of nuclear hormone receptors. AR signaling plays a critical role in AR-dependent prostate cancer and other androgen related diseases. Considerable attention has been given in the past decades to the possibility of some of environmental chemicals which may contribute the endocrine disruption. Therefore, it is important to understand the effect of environmental chemicals in AR signaling pathway.
NCGC Assay Protocol Summary Using a beta-lactamase reporter-gene under control of the AR response element, a cell-based assay [GeneBLAzer AR-UAS-bla-GripTite assay developed by Invitrogen] was used to measure AR ligands signaling. AR-UAS-bla-GripTite HEK 293 cells were used with assay medium containing 10% dialyzed FBS, 0.1 mM NEAA and 1 mM sodium pyruvate. The assay was performed in clear bottom black Greiner 1536-well plates. R1881, a synthetic androgen agonist, was used as a positive control in the screen. Library compounds were measured for their ability to stimulate the reporter gene activity. Compounds were screened in a titration series in 1536-well format. The fluorescence intensity (405 nm excitation, 460/530 nm emission) was measured using an EnVision plate reader. Data was normalized relative to R1881 control (30 nM, 100%), and DMSO only wells (basal, 0%). Concentration-response titration points for each compound were fitted to the Hill equation yielding concentrations of half-maximal stimulation (EC50) and maximal response (efficacy) values. qHTS protocol for AR beta-lactamase assay in agonist mode [Step] [Parameter] [Value] [Description] 1. Reagent; 6 uL; 2000 cells/well 2. Incubation; 37 C for 5 hrs 3. Compounds; 23 nL; 0.59 nM to 92 uM 4. Controls (R1881); 23 nL, - Dose response, start 3.83uM, 1:3 dilutions with duplicates in one column - Final concentrations of 30 and 20nM in two columns 5. Incubation; 37 C for 16 hrs 6. Detection reagent; 1 uL of CCF4-dye 7. Incubation; RT for 2 hrs 8. Detection; Fluorescence; Envision plate reader

SMILES	activation
O=C(O)CN(CCO)CCN(CC(=O)O)CC(=O)O	3.88%
CC1(C)CC(NCCCCCCNC2CC(C)(C)NC(C)(C)C2)CC(C)(C)N1	6.67%
O=C1NC(=O)C(Cc2ccc(OCCN3COc4ccccc4C3=O)cc2)S1 (stereo not given)	-3.44%
CCCCC(CC)C(=O)OCCOCCOCCOC(=O)C(CC)CCCC (stereo not given)	6.77%
C[Si](C)(Cl)[Si](C)(C)Cl	-5.2%
C[Si](Cl)(Cl)c1ccccc1	5.21%
COC(=O)c1cccc(C(=O)OC)c1	-4.83%
CCCCOC(=O)c1ccccc1	0.383%
Nc1ccc(N)c2c1C(=O)c1c(N)ccc(N)c1C2=O	5.62%
CCOC(=O)C1=NN(c2ccc(Cl)cc2Cl)C(C)(C(=O)OCC)C1 (stereo not given)	-14.3%
CCCCCCCCCCCC[N+](C)(C)[O-]	-8.49%
CCCCCCCOC(=O)c1ccccc1C(=O)OCCCCCCC	-1.72%
CCCCCCCCCCCCCCCCCCN	-9.22%
CC(C)=CCC/C(C)=C\CO	-0.0899%
CCCCCCCCCc1ccccc1	1.05%
O=C(O)c1ccc(C(=O)O)c(C(=O)O)c1	-3.3%
CN=C(N)NCC1CCOC1 (stereo not given)	2.67%
Nc1cc(Cl)nc(C(=O)O)c1Cl	6.83%
CC1(C)[C@@H](C=C(Cl)Cl)[C@@H]1C(=O)OCc1cccc(Oc2ccccc2)c1	-22.2%
CC(=O)Nc1ccc(N=Nc2cc(C)ccc2O)cc1	-4.42%

SMILES	activation
CO[Si](CCCNCCN)(OC)OC	4.85%
CC(C)=CCC[C@@H](C)[C@H]1CC[C@@]2(C)C3=C(CC[C@]12C)[C@@]1(C)CC[C@H](O)C(C)(C)[C@@H]1CC3	6.85%
O=C(O)c1cc2ccccc2cc1O	-7.51%
CSC(=O)c1cccc2nnsc12	-3.36%
NCCCCCCCCCCC(=O)O	0.655%
CC1(C)[C@@H]([C@@H](Br)C(Br)(Br)Br)[C@H]1C(=O)O[C@H](C#N)c1cccc(Oc2ccccc2)c1	-17.3%
CN(C)Cc1cc(CN(C)C)c(O)c(CN(C)C)c1	-17.5%
Cc1ccc(N=Nc2c(O)ccc3ccccc23)c([N+](=O)[O-])c1	8.82%
CC(C)Cc1c(C(=O)O)c(C(F)F)nc(C(F)(F)F)c1C1=NCCS1	-2.77%
C=C(C)C(=O)OCC[N+](C)(C)C	0.258%
O=S(=O)(O)c1ccc(N=Nc2cc(S(=O)(=O)O)c3ccccc3c2O)c2ccccc12	11.4%
CCc1cccc(C)c1N(C(=O)CS(=O)(=O)O)[C@@H](C)COC	-2.5%
Nc1c(N=Nc2ccc(S(=O)(=O)CCOS(=O)(=O)O)cc2)c(S(=O)(=O)O)cc2cc(S(=O)(=O)O)c(N=Nc3ccc(S(=O)(=O)CCOS(=O)(=O)O)cc3)c(O)c12	7.7%
OCc1cccc(Oc2ccccc2)c1	3.06%
COC(=O)CSc1cc(N=c2sc(=O)n3n2CCCC3)c(F)cc1Cl	-5.93%
CCCCCCCCCCCCCCN	2.33%
CC1(C)C(C=C(Cl)Cl)[C@H]1C(=O)OCc1cccc(Oc2ccccc2)c1 (stereo not given in full)	-0.893%
CC(C)c1ccc2cc(C(C)C)ccc2c1	-3.98%
COC(=O)c1ccccc1S(=O)(=O)NC(=O)Nc1nc(OC(F)F)cc(OC(F)F)n1	-5.06%
CC(=O)OC1CCC(C(C)(C)C)CC1 (stereo not given)	3%

Source: PubChem BioAssay (NCATS)
